L3MBTL1 block = blocks human L3MBTL1. Q9Y468. AlphaScreen L3MBTL1–H3K9me1 peptide binding. Potency, µM (titrated, usually from 57.1 µM), usual class: inhibitors. 230,000 tested, 0.66% active. AID 485360; note: nearly all actives have a fitted effect of over 60% in size
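AlphaScreen assay: L3MBTL1 (50 nM final) was preincubated 30 min at room temperature with biotinylated H3(1-15)K9me1 peptide (75 nM final), then 30 min with library compounds; streptavidin donor and nickel chelate acceptor beads (10 ug/mL final) added, 30 min dark.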
G9a inh = blocks human histone lysine methyltransferase G9a; Q96KQ7; G9a H3K9 monomethylation, AlphaScreen, 2 h; Potency, µM (highest dose often 102 µM), hits mostly inhibitors; 350,000 tested, 8.8% active; note: nearly all actives have a fitted effect of over 75% in size
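Methyltransferase reactions run at room temperature for 2 h (20 nM enzyme, 500 nM biotin-H3K9 peptide, 20 uM SAM) after a 15 min compound preincubation; product detected by AlphaScreen beads and anti-H3K9me1 antibody.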
BAZ2B block = blocks human BAZ2B | Q9UIF8 | AlphaScreen BAZ2B-H3K14Ac peptide displacement | Potency, µM (doses to about 114 µM), hits mostly inhibitors | 360,000 tested, 4.4% active; note: nearly all actives have a fitted effect of over 60% in size
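In this displacement format the biotinylated H3(5-23) peptide acetylated at Lys14 serves as ligand at 50 nM, with BAZ2B at 50 nM in PBS pH 7.4 containing 0.01% Tween-20. Donor and acceptor beads are 10 ug/mL final.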
Sfp inh = Sfp phosphopantetheinyl transferase inhibition; Biochemical Sfp PPTase activity, qHTS; Potency, µM, most hits filed as inhibitors; 310,000 tested, 3.5% active;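 note: the enzyme is Sfp with the accession as filed and its product quenches rhodamine fluorescence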
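Fluorescence-quenching assay with 15 nM Sfp, 5 uM rhodamine-CoA and 12.5 uM BHQ-2-labelled ybbR peptide in pH 7.6 Hepes/MgCl2 buffer. Enzyme was pre-incubated with compound for 15 min at room temperature. Rate was taken from the 30-min fluorescence change (525/598 nm).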
HP1b chromo inh = inhibitors of HP1-beta chromodomain binding to methylated histone tails; 390,000 tested, 0.56% active; Potency, µM (top dose mostly 114 µM), usual class: inhibitors; AlphaScreen HP1-beta / biotin-H3K9me3 peptide binding; note: nearly all actives have a fitted effect of over 70% in size
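HP1-beta protein (50 nM final) preincubated 30 min at room temperature with biotinylated H3(1-18)K9me3 peptide (50 nM) in PBS pH 7.4, 0.01% Tween-20, then compound added for 30 min. AlphaScreen streptavidin donor/nickel chelate acceptor beads (10 ug/mL final), 30 min dark, luminescence read.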
JMJD2A Tudor inh = inhibitors of human JMJD2A Tudor domain. Potency, µM (top dose mostly 114 µM), most hits filed as inhibitors. 390,000 tested, 4.4% active. AlphaScreen JMJD2A-Tudor / H3K4me3 peptide binding. O75164; note: nearly all actives have a fitted effect of over 50% in size
Target sequence (O75164 whole entry, looked up, the tested form may be a part): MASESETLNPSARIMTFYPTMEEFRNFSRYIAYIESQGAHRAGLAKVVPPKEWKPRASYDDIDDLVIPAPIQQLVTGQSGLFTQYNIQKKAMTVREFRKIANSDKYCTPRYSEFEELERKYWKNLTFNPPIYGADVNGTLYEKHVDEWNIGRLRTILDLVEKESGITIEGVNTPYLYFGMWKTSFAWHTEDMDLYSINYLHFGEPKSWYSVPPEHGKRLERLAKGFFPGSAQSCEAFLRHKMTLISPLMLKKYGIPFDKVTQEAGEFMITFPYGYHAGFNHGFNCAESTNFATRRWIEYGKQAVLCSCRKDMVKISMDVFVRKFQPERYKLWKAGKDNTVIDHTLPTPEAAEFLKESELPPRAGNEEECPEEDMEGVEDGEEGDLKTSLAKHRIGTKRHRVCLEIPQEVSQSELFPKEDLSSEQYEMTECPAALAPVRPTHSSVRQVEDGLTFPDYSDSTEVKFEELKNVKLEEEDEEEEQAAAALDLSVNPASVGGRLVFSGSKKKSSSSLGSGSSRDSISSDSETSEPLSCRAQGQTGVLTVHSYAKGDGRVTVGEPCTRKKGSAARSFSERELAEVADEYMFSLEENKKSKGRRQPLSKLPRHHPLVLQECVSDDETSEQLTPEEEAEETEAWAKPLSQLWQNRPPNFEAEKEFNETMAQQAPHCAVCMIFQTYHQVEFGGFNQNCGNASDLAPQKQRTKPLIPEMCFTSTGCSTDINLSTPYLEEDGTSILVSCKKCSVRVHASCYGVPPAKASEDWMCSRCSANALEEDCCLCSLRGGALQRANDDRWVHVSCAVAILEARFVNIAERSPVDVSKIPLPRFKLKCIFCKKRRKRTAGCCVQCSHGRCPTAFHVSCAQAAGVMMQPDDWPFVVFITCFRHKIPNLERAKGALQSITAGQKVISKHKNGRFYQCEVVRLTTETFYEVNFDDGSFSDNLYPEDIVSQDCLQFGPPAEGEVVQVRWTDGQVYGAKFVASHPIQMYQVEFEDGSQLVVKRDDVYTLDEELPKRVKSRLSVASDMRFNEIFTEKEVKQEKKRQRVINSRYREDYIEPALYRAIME
Each line names hits and unclear results; the compound was inactive in the other large screens. Most compounds without a hit are left out; they make up all but 12% or so of the library. Calls come from the whole dose curve; as a rule, active = well fitted curve in the direction sought with a large enough effect; inconclusive = small, poorly fitted or top-dose-only effect, or another doubt; inactive = no such curve, though single readings can be large; an effect the other way counts as inactive or inconclusive.

O=C1C(=O)N(Cc2ccncc2)C(c2ccccc2F)/C1=C(\O)c1ccc2c(c1)OCCO2 (stereo not given)	G9a inh 40µM (no result: L3MBTL1 block)
CCC(=O)Nc1cccc(C2=NOC3(C2)C[C@@H](C(N)=O)N(C(=O)c2ccccc2C(=O)c2ccccc2)C3)c1 (stereo not given in full)	none (no result: L3MBTL1 block)
COC(=O)C1CCN(C(=O)COC(=O)CNS(=O)(=O)c2ccc(SC)c([N+](=O)[O-])c2)CC1	none (no result: Sfp inh)
O=C(NCCOc1ccccc1F)c1cccc(S(=O)(=O)N2CCN(c3ccccc3)CC2)c1	G9a inh 40µM (no result: Sfp inh)
CN(C)c1ccc(-c2nn3c(-c4ccc(Cl)cc4Cl)nnc3s2)cc1	G9a inh 14µM (no result: HP1b chromo inh, JMJD2A Tudor inh)
Cc1ccc(OCCNc2ccc(C(F)(F)F)cc2[N+](=O)[O-])cc1	none
Cc1ccc(OCC(=O)Nc2ccc(S(=O)(=O)N3CCCC3)cc2)cc1	G9a inh 79.4µM (no result: L3MBTL1 block)
COCCCN1C(=O)C(=O)/C(=C(/O)c2ccc(OC(C)C)c(C)c2)C1c1ccncc1 (stereo not given)	G9a inh 40µM, BAZ2B block inconclusive
O=S(=O)(Nc1nc2c(s1)CCCC2)c1ccc(F)cc1	G9a inh 10µM (no result: L3MBTL1 block)
O=[N+]([O-])c1cccc2c[nH]nc12	none (no result: L3MBTL1 block, G9a inh, BAZ2B block, HP1b chromo inh, JMJD2A Tudor inh)
COc1cc(CN(CCN(C)C)Cc2ccccc2)ccc1OCc1ccccc1	G9a inh 32µM, BAZ2B block 40µM, HP1b chromo inh inconclusive, JMJD2A Tudor inh 1µM
COc1cc(F)c(S(=O)(=O)N2CCCN(S(=O)(=O)c3ccc4c(c3)OCCO4)CC2)c(F)c1	none (no result: L3MBTL1 block, G9a inh, BAZ2B block, Sfp inh, HP1b chromo inh)
CN(C)c1ccc(N=C/C=C2/N(C)c3ccccc3C2(C)C)cc1	L3MBTL1 block inconclusive, G9a inh 7.1µM, BAZ2B block 20µM, HP1b chromo inh inconclusive, JMJD2A Tudor inh 40µM
CC(=O)N1CCN(c2ccc(NCc3ccccc3)cc2)CC1	G9a inh 14µM, BAZ2B block inconclusive, Sfp inh 45µM, JMJD2A Tudor inh inconclusive
Oc1ccc2c(c1)c1c3n2CCNC3CCC1 (stereo not given)	G9a inh inconclusive (no result: L3MBTL1 block)
CCCCn1c(SCc2ccc(C(=O)OC)o2)nc2cc(S(N)(=O)=O)ccc21	Sfp inh 56µM
N/C(=N\OC(=O)N1c2ccccc2Sc2ccccc21)c1ccccc1	G9a inh 45µM, BAZ2B block inconclusive, JMJD2A Tudor inh inconclusive
O=C(c1ccc2c(c1)N(Cc1c(F)cccc1Cl)C(=O)c1ccccc1S2)N1CCCC1	none (no result: L3MBTL1 block, BAZ2B block, Sfp inh)
CC(=O)N1CCN(CC(=O)Nc2cccc(S(=O)(=O)N3CCCCC3)c2)CC1	none (no result: G9a inh, BAZ2B block, Sfp inh)
Cc1ccc(N(CCC(=O)N2CCOCC2)S(=O)(=O)c2ccccc2)cc1	G9a inh 0.71µM (no result: Sfp inh)
CCCn1c(C)nc2c(NCCCCN(C)C)nc(C)nc21	none (no result: L3MBTL1 block, G9a inh, BAZ2B block, HP1b chromo inh, JMJD2A Tudor inh)
CCn1c(C)c(CS(=O)(=O)c2ccccc2)[nH]c1=O	G9a inh 1µM, Sfp inh 25.1µM, HP1b chromo inh 10µM, JMJD2A Tudor inh 22.4µM (no result: L3MBTL1 block)
COc1ccc(CNC(=O)CN2C(=O)NC3(CCCCCCC3)C2=O)cc1	none (no result: G9a inh, BAZ2B block, Sfp inh)
CCOC(=O)c1ccc(NS(=O)(=O)c2ccc3[nH]c(=O)[nH]c3c2)cc1	G9a inh 11.2µM, Sfp inh 22.4µM
COc1ccc(N(CC(=O)N/N=C/c2ccco2)S(=O)(=O)c2ccccc2)cc1Cl	G9a inh inconclusive
C=CCOc1cccc(/C=C2\C(=O)N(Cc3ccc(C)cc3)C(C)=C2C(=O)OC)c1	none
Cc1cc(Cl)ccc1OCC(=O)OCC(=O)c1c(N)n(C)c(=O)n(C)c1=O	none (no result: Sfp inh)
COc1ccc(NC(=O)CC(C)n2nc(C)cc2C)cc1Cl (stereo not given)	none (no result: L3MBTL1 block, Sfp inh)
NC(=S)NN=C1c2ccccc2-c2ccccc21	BAZ2B block inconclusive, HP1b chromo inh inconclusive, JMJD2A Tudor inh 50µM (no result: L3MBTL1 block)
Cc1ccc(Cc2c[nH]c(=S)s2)cc1	G9a inh 7.1µM, BAZ2B block inconclusive, Sfp inh inconclusive, JMJD2A Tudor inh inconclusive (no result: L3MBTL1 block)

Source: PubChem
